High-throughput results (PubChem BioAssay)
A selection: hits, their analogues and other compounds. The true share with any hit is near 5.7%.
HepG2 viability: kills HepG2 cells in TGF-b inhibitor counter-screen. 0.76% of 410,000 active. Potency, µM (doses to about 46.1 µM), without a hit: top-dose activity change, negative = cytotoxicity, usual class: cytotoxic. HepG2 CAGA-GFP viability, ATP luminescence, 18 h. AID 588856; further: potency means the concentration at half of the fitted maximal effect
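CellTiter-Glo luminescence gave cytotoxicity after 18 hours at 37 degrees C. The cells were HepG2 CAGA-GFP in 1% FBS DMEM, stimulated with 500 pg/mL TGF-beta after compound addition. %Activity was normalised to no-cell wells (complete cell-killing) and DMSO (no toxicity), and curves were fitted and classified.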
TGFb inhibitor: blocks TGF-b signaling; 1.2% of 410,000 active; HepG2 CAGA-GFP TGF-b/SMAD3 reporter, GFP fluorescence, 18 h; TGF-beta stimulated, 500 pg/mL final; Potency, µM (doses to about 46.1 µM), for inactives: at the top dose activity, negative = inhibition, most hits filed as inhibitors; further: potency means the concentration at half of the fitted maximal effect; on the % scale 0 is the no-effect control and ±100 the full control effect; nearly all actives have a fitted effect of over 65% in size
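Smad-responsive CAGA-GFP expression was quantified in HEPG2 cells exposed to compounds and 500 pg/mL final TGF-beta for 18 h at 37 degrees C; unstimulated wells defined full inhibition.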
ATXN2 expr inh: reduces ATXN2 reporter expression in HEK-293 cells | HEK-293 ATXN2-luciferase reporter, luminescence, 24 h | Potency, µM (doses to about 57 µM), without a hit: at the top dose activity change, negative = inhibition, usual class: inhibitors | 0.72% of 360,000 active | AID 1745845; further: potency means the concentration at half of the fitted maximal effect; on the % scale 0 is the no-effect control and ±100 the full control effect; nearly all actives have a fitted effect of over 55% in size
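qHTS (up to 57 uM final) was run with 24 h compound exposure of reporter cells at 37 °C. Each well was multiplexed: SteadyGlo luminescence measured ATXN2-luciferase expression after a fluorogenic Gly-Phe-AFC viability readout (25 uM final).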
S2 tox: viability counter-screen for ATXN expression inhibitors | 0.49% of 400,000 active | Potency, µM (doses to about 56.7 µM), actives largely listed as cytotoxic | AID 651635 | S2 cells (HEK-293 line with an ATXN2-luciferase reporter) viability, CellTiter-Fluor protease fluorescence, 24 h; further: potency means the concentration at half of the fitted maximal effect; nearly all actives have a fitted effect of over 40% in size
IL1B secr inh: blocks inflammasome-driven IL-1 beta release; THP-1 LPS/ATP IL-1B secretion, AlphaLISA, 16 h; stronger effect = lower value; 4.7% of 360,000 active; AID 743279; activity change, % at 57.5 µM; in the data active means activity change below about -50%; inconclusive means mostly about -30% to -49%; further: on the % scale 0 is the no-effect control and ±100 the full control effect
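Secreted IL-1B measured by AlphaLISA bead assay after 16 h compound exposure of THP-1 cells; compounds (final up to 57.5 uM) added 1 h before LPS (250 ng/mL) and ATP (1.25 mM) stimulation; lower signal means less secretion.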
The depositor's hits bear a star; i = inactive; ? = inconclusive; / = no result shown. Unless noted, the call rests on the fitted dose curve; in most records, active means well fitted curve in the direction sought with a large enough effect; inconclusive means small, poorly fitted or top-dose-only effect, or another doubt; inactive means no such curve, though single readings can be large; an effect the other way counts as inactive or inconclusive.

SMILES	HepG2 viability	TGFb inhibitor	ATXN2 expr inh	S2 tox	IL1B secr inh
CCN(C(=O)c1cn(CC)c(=O)c2cc(OC)c(OC)cc12)c1ccc(C)c(C)c1	-16.8%	-7.9%	-13.1%	i	/
Cc1ccccc1CNC(=O)CCSCc1cnn(-c2ccccc2)c1-n1cccc1	-35.3%	-7.4%	/	/	/
COC(=O)c1ccc2c(c1)C(C)(C)C(/C=C/c1ccc(O)cc1)=[N+]2C	3.55µM*	3.98µM*	3.16µM*	7.94µM*	-91.7*
C#CCOCCOCCOCCNc1nc(N2CCN(C(=O)CCCCCCCCCCNC(=O)[C@@H](CCSC)n3cc(CCO)nn3)CC2)nc(N2CCN(C(=O)CCCCCCCCCCNC(=O)[C@H](CCC(=O)O)n3cc(CCCCCN)nn3)CC2)n1	-0.5%	?	0.2%	i	-52.8*
O=C(C[C@H]1C[C@H](C(=O)N2CCCCC2)[C@@]2(CCc3ccccc3)c3[nH]c4cc(-c5ccco5)ccc4c3CCN2C1=O)NCc1ccco1	-3.8%	-32.4%	-14.0%	i	-50.6*
Cc1ccc(C)c(C(=O)N2CCC(C3(c4ccccn4)NC(=O)N(CC4CCCO4)C3=O)CC2)c1 (stereo unspecified)	/	/	/	i	/
Cc1ccc(C(=O)N(CC(=O)NC2CCCC2)c2cccc(F)c2)s1	-2.2%	2.3%	-17.0%	i	-80.4*
Cc1ccc2cc(/C=C/C(=O)c3ccco3)c(Cl)nc2c1	-53.5%	?	-8.4%	i	/
CC(C)Oc1ccc(C(=O)NC2CCCCC2)cc1	2.7%	0.0%	45.8%	i	-6.2
O=C(NCc1cccs1)c1ccc(CSc2nc3ccncc3n2Cc2ccccc2F)cc1	-30.3%	8.91µM*	12.5%	i	/
Cc1ccc(OCC(=O)Nc2ccc3c(c2)OCCO3)cc1C	-6.5%	-0.5%	0.4%	i	-67.2*
Oc1ccc(/C=C/c2nc(-c3ccccc3O)n(-c3ccccc3)n2)c(O)c1	14.1µM*	11.2µM*	/	/	/
CCc1ccc(CN(Cc2ccco2)c2cnc(S(C)(=O)=O)nc2C(=O)Nc2cccc(C)c2)cc1	-25.7%	?	9.5%	i	/
O=C1CCCN1c1ccc(S(=O)(=O)N2CCCCC2)cc1[N+](=O)[O-]	6.31µM*	-6.1%	2.5%	i	0.5
CC(C)C[C@H](NC(=O)c1[nH]cnc1C(=O)Nc1ccccc1F)C(=O)OC(C)(C)C	11.2µM*	?	?	?	-1.6
S=C(Nc1ccccc1)c1ccccn1	-40.2%	11.2µM*	35.9%	?	-0.5
CCOC(=O)C1(Cc2cccc(OC)c2)CCN(Cc2ccc3c(c2)OCCO3)CC1	-30.3%	-0.3%	-32.0%	i	-63.4*
Cc1ccc(Cl)cc1N1CCN(c2ncnc3onc(C)c23)CC1	-17.2%	?	?	i	/
COc1ccc(S(=O)(=O)N2CCN(Cc3ccc(OC)c(OC)c3)CC2)cc1	-16.5%	-3.9%	5.5%	i	-22.7
CC(C)c1ccc(/C=C2\C=Cc3ccccc32)cc1	-48.4%	?	/	/	/
CCOC(=O)COc1cccc2c(=O)n(CC(N)=O)ccc12	-5.1%	-9.3%	-2.2%	i	-57.9*
CCc1ccc(/C=C(/C#N)c2nc(-c3ccc(C)cc3)cs2)cc1	-26.9%	11.1%	-2.7%	/	/
CCN(CC)CCSc1nc2c([nH]1)c(=S)n(C)c(=O)n2C	3.1%	0.0%	7.7%	i	-24.2
Cc1ccccc1NC(=O)CSc1nc(-c2ccccc2C)nc2cc(=O)[nH]n12	-38.2%	3.55µM*	?	?	/
COc1ccc2nc(N(Cc3cccnc3)C(C)=O)sc2c1	-5.5%	-14.5%	/	/	/
CC(NC(=S)NC(=O)c1ccccc1)c1ccccc1 (stereo unspecified)	-1.6%	5.4%	/	i	-22.9
CCC(=O)N1CCc2cc(Br)cc(S(=O)(=O)N3CCCC(C(=O)NCc4ccccc4)C3)c21 (stereo unspecified)	-26.7%	?	-5.6%	i	/
CCN1C(=O)c2ccccc2S(=O)c2ccc(C(=O)N3CCN(c4ccc(F)cc4)CC3)cc21 (stereo unspecified)	-15.9%	-1.1%	0.0%	i	/
O=C(O)c1ccc(NS(=O)(=O)c2cccc(S(=O)(=O)c3ccc(Cl)c(Cl)c3)c2)cc1	4.6%	-5.1%	-28.2%	i	-4.0
C#CCOCCOCCOCCNc1nc(N2CCN(C(=O)CCCCCCCCCCNC(=O)[C@H](CCCCN)n3cc(C[C@@H](C)CC)nn3)CC2)nc(N2CCN(C(=O)CCCCCCCCCCNC(=O)[C@@H]([C@H](C)O)n3cc(C)nn3)CC2)n1	12.6µM*	?	10µM*	10µM*	?
